{
  "source": "PubChem BioAssay (EPA / NIEHS)",
  "note": "Active and inactive are the calls of the source. Rule for the calls: active = hit-call score of the fitted dose curve at least 0.9, where 1 is the maximum; inactive = score below 0.9.",
  "data": [
    {"read-out": "sulfotransferase 2A1 (SULT2A1), SULT2A1 (gene 6822)", "assay": "LTEA_HepaRG_SULT2A1: Life Technologies and Expression Analysis (LTEA) Assay for sulfotransferase 2A1 (SULT2A1) using HepaRG (AID 2283531)", "settings": "mRNA level, 48 h; actives raise or lower the signal", "procedure,_shortened": "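Expression change of SULT2A1, by qRT-PCR with three housekeeping-gene normalization, was scored bidirectionally versus DMSO. Cells: differentiated HepaRG, dosed in duplicate for 48 h across 8 points, highest 100 µM, half-log dilution, 0.5% DMSO.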", "values": [
      {"compound": "C=C(C)CN(CC)c1c([N+](=O)[O-])cc(C(F)(F)F)cc1[N+](=O)[O-]", "outcome": "inactive"},
      {"compound": "N#Cc1c[nH]cc1-c1cccc2c1OC(F)(F)O2", "AC50": "50 µM (active)"},
      {"compound": "CCOc1nc(C(Cl)(Cl)Cl)ns1", "outcome": "inactive"},
      {"compound": "CCN(CC)c1nc(C)cc(OP(=S)(OC)OC)n1", "outcome": "inactive"},
      {"compound": "O=C(Nc1ccccc1-c1ccc(Cl)cc1)c1cccnc1Cl", "outcome": "inactive"},
      {"compound": "COC(=O)NS(=O)(=O)c1ccc(N)cc1", "outcome": "inactive"},
      {"compound": "CC(C)NC(=O)N1CC(=O)N(c2cc(Cl)cc(Cl)c2)C1=O", "AC50": "13.1 µM (active)"},
      {"compound": "CC(C)Oc1cccc(NC(=O)c2ccccc2C(F)(F)F)c1", "outcome": "inactive"},
      {"compound": "O=C1C2CC=CCC2C(=O)N1SC(Cl)(Cl)Cl", "note": "(stereo unspecified)", "outcome": "inactive"},
      {"compound": "OC(c1ccc(Cl)cc1)(c1ccc(Cl)cc1)C(Cl)(Cl)Cl", "AC50": "93.9 µM (active)"},
      {"compound": "COc1ccc(-c2ccccc2)cc1NNC(=O)OC(C)C", "outcome": "inactive"},
      {"compound": "CCCC(=NOCC)C1=C(O)CC(CC(C)SCC)CC1=O", "note": "(stereo unspecified)", "outcome": "inactive"},
      {"compound": "CC(C)=CC1C(C(=O)OCc2coc(Cc3ccccc3)c2)C1(C)C", "note": "(stereo unspecified)", "outcome": "inactive"},
      {"compound": "CC1(C)C(C=C(Cl)Cl)C1C(=O)OC(C#N)c1cccc(Oc2ccccc2)c1", "note": "(stereo unspecified)", "outcome": "inactive"},
      {"compound": "CO/N=C(/C1=NOCCO1)c1ccccc1Oc1ncnc(Oc2ccccc2Cl)c1F", "AC50": "33.9 µM (active)"},
      {"compound": "CNC(=O)N(C)c1nnc(C(C)(C)C)s1", "outcome": "inactive"},
      {"compound": "N#CN=C1SCCN1Cc1ccc(Cl)nc1", "outcome": "inactive"},
      {"compound": "CCCCOCN(C(=O)CCl)c1c(CC)cccc1CC", "outcome": "inactive"},
      {"compound": "Nc1cnn(-c2ccccc2)c(=O)c1Cl", "outcome": "inactive"},
      {"compound": "O=c1n(Cl)c(=O)n(Cl)c(=O)n1Cl", "outcome": "inactive"},
      {"compound": "CNC(=O)Oc1cccc2ccccc12", "outcome": "inactive"},
      {"compound": "CC(C)N1C(=O)N(c2ccccc2)CSC1=NC(C)(C)C", "AC50": "96.5 µM (active)"},
      {"compound": "CCSC(=O)N1CCCCCC1", "outcome": "inactive"},
      {"compound": "COP(=O)(OC)O/C(C)=C/C(=O)N(C)C", "outcome": "inactive"},
      {"compound": "Nc1c(Cl)c(F)nc(OCC(=O)O)c1Cl", "outcome": "inactive"},
      {"compound": "Cc1cc(C)nc(Nc2ccccc2)n1", "outcome": "inactive"},
      {"compound": "O=C(O)c1c(Cl)ccc2cc(Cl)cnc12", "outcome": "inactive"},
      {"compound": "N#Cc1c(Cl)cccc1Cl", "outcome": "inactive"},
      {"compound": "CC1(C)C(C(=O)OC(C#N)c2cccc(Oc3ccccc3)c2)C1(C)C", "note": "(stereo unspecified)", "outcome": "inactive"},
      {"compound": "COCC(C)N(C(=O)CCl)c1c(C)csc1C", "note": "(stereo unspecified)", "outcome": "inactive"},
      {"compound": "Cc1c(COC(=O)[C@@H]2[C@H](/C=C(\\Cl)C(F)(F)F)C2(C)C)cccc1-c1ccccc1", "outcome": "inactive"},
      {"compound": "CCCN(CC)CC1COC2(CCC(C(C)(C)C)CC2)O1", "note": "(stereo unspecified)", "outcome": "inactive"},
      {"compound": "COC(=O)c1c(C(F)F)nc(C(F)(F)F)c(C2=NCCS2)c1CC(C)C", "outcome": "inactive"},
      {"compound": "CCCCC(O)(Cn1cncn1)c1ccc(Cl)cc1Cl", "note": "(stereo unspecified)", "AC50": "76.3 µM (active)"},
      {"compound": "CC(C)N1C(=O)c2ccccc2NS1(=O)=O", "outcome": "inactive"},
      {"compound": "CCOP(=S)(OCC)Oc1nc(Cl)n(C(C)C)n1", "outcome": "inactive"}
    ]}
  ]
}
